In the library only some 7.7% were active in any assay of this set; here they are far more common.
PD-1 reverse act: reversal of PD-1 mediated T-cell inhibition; primary human CD4 T cells, PD-L1 beads, CellTiter-Glo 96 h; activation, % (concentration not given with the values); 29,000 tested, under 10 active; call rule not given here;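 also: 0% = median vehicle wells and 100% = positive control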
NOMO-1 viab: STK33 inhibitor candidate reducing NOMO-1 cell viability; 37,000 compounds, 7.5% hits; AID 2330; inhibition, % (concentration not given with the values); NOMO-1 AML viability, CellTiter-Glo luminescence, 72 h; in the data active = inhibition above about 80%; inconclusive = no clear call, values can overlap the other calls
Shh pathway inh: Sonic Hedgehog pathway inhibition | AID 2313 | 22,000 compounds, 2.1% hits | inhibition, % (no concentration beside the values) | Shh-LIGHT2 Gli-luciferase reporter, 30 h;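 active = mean inhibition across valid replicates above about 65%, limit read from the data; inconclusive = mean under the limit, yet half or more replicates past it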;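 also: pathway switched on by Shh-conditioned medium diluted 1 in 25 in low serum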
An asterisk follows results filed as active.

Results for Cc1ccc(C(Nc2ccccn2)c2ccc3ccc(C)nc3c2O)cc1 (configuration not stated) ?
PD-1 reverse act: -16; NOMO-1 viab: 132*

What do the screens show for `C=C[C@@](C)(O)CCC1C(=C)CCC2[C@@](C)(CO)CCC[C@]12C` (some centres not stated)?
PD-1 reverse act: -1; NOMO-1 viab: 37; Shh pathway inh: 30

How did Cc1ccc(S(=O)(=O)N(C)C[C@H]2Oc3c(NC(=O)Nc4ccc(C(F)(F)F)cc4)cccc3C(=O)N([C@H](C)CO)C[C@H]2C)cc1 do in these assays?
PD-1 reverse act: -7; NOMO-1 viab: 85*; Shh pathway inh: -19

Results for CC(C)(C)NC(=O)N1CCN(c2ccc(C#N)cn2)CC1 ?
PD-1 reverse act: 4; NOMO-1 viab: -1; Shh pathway inh: -19

How did CCCCC1(Cc2ccccc2)C(=O)Nc2ccccc2C1=O (configuration not stated) do in these assays?
PD-1 reverse act: -2; NOMO-1 viab: 44

How did O=C(CCS(=O)(=O)c1nc(-c2ccccc2)cc(C(F)(F)F)n1)Nc1ccc(Cl)cc1Cl do in these assays?
PD-1 reverse act: -16; NOMO-1 viab: 126*

How did CCOC(=O)Cn1c(C)c(Sc2ccccc2)c2ccccc21 do in these assays?
PD-1 reverse act: -2; NOMO-1 viab: 13

Results for C[C@@H]1CN([C@H](C)CO)C(=O)Cc2cc(NC(=O)Nc3ccccc3)ccc2O[C@H]1CN(C)S(=O)(=O)c1ccccc1 ?
PD-1 reverse act: -1; NOMO-1 viab: -16

How did Cc1nc(SCC(=O)NCc2ccco2)c2c3c(sc2n1)CCC3 do in these assays?
PD-1 reverse act: -3; NOMO-1 viab: 14

Results for Cn1c(SCC(=O)c2ccc([N+](=O)[O-])cc2)nnc1-c1cccnc1 ?
PD-1 reverse act: 0; NOMO-1 viab: 26

Results for CCOC(=O)c1ccccc1NC(=O)COc1ccccc1C ?
PD-1 reverse act: 1; NOMO-1 viab: -12

Results for Cn1c(SCC(=O)n2c3c(c4ccccc42)CCCC3)nnc1-c1ccco1 ?
PD-1 reverse act: -3; NOMO-1 viab: 109*

Results for COc1cc2c(cc1OC)[C@@H]1C(=O)c3ccc4c(c3O[C@@H]1CO2)CCC(C)(C)O4 ?
NOMO-1 viab: 44; Shh pathway inh: 94*

How did CC(=O)Nc1nonc1-c1nc2ccccc2n1Cc1cccc2ccccc12 do in these assays?
NOMO-1 viab: 118*

What do the screens show for `Cc1cccc(CSc2nnc(NC(=O)c3oc4ccc(F)cc4c3C)s2)c1`?
NOMO-1 viab: 11

How did C[C@H]1CN([C@@H](C)CO)C(=O)Cc2cc(NC(=O)Nc3ccccc3)ccc2O[C@H]1CN(C)Cc1ccc(Oc2ccccc2)cc1 do in these assays?
PD-1 reverse act: 2; NOMO-1 viab: 54; Shh pathway inh: -11

What do the screens show for `O=C(O)c1cc(NS(=O)(=O)c2cccc3cccnc23)ccc1O`?
PD-1 reverse act: 1; NOMO-1 viab: -7

How did c1ccc(CN2CCOCCN(Cc3ccccc3)CCOCC2)cc1 do in these assays?
PD-1 reverse act: -1; NOMO-1 viab: 87*

Results for C=C(CO)C(=O)O[C@H]1CC(=C)[C@@H]2CC(=O)[C@H](C)[C@@H]2[C@H]2OC(=O)C(=C)[C@@H]21 ?
PD-1 reverse act: -6; NOMO-1 viab: 107*; Shh pathway inh: 40

How did CCc1cccc(C)c1NC(=O)CSc1nnc(-c2cccnc2)n1C do in these assays?
PD-1 reverse act: 2; NOMO-1 viab: 3

Results for CC1(C)Cc2c(c(N3CCOCC3)nc3sc4c(=O)[nH]nnc4c23)CO1 ?
PD-1 reverse act: -5; NOMO-1 viab: 4

What do the screens show for `O=c1c2c3c(sc2[nH]c(=S)n1Cc1ccccc1)CCC3`?
PD-1 reverse act: 0; NOMO-1 viab: 34

How did N#CCCCN1C(=O)C(O)(CC(=O)c2ccc(Br)s2)c2ccccc21 (configuration not stated) do in these assays?
PD-1 reverse act: -1; NOMO-1 viab: 47

How did CNC(=O)CSCc1ccc(Br)cc1 do in these assays?
PD-1 reverse act: 0; NOMO-1 viab: 18; Shh pathway inh: -57

What do the screens show for `O=C(Nc1ccc(I)cc1C(=O)NCCN1CCOCC1)c1ccco1`?
NOMO-1 viab: -4

Results for COc1ccccc1NC(=O)C1c2ccccc2Oc2ccccc21 ?
PD-1 reverse act: 0; NOMO-1 viab: inconclusive

Results for C=C1C(=O)O[C@H]2[C@H]1[C@@H](OC(=O)C(C)(O)C(C)Cl)C(OC(C)=O)/C(C(=O)OC)=C\CC[C@@]1(C)O[C@H]21 (some centres not stated) ?
PD-1 reverse act: -10; NOMO-1 viab: 119*; Shh pathway inh: 73*

What do the screens show for `NC(=O)C1CCN(C(=O)CSc2nc(-c3ccccc3)cc(=O)[nH]2)CC1`?
PD-1 reverse act: 2; NOMO-1 viab: 7

Results for C[C@@H]1CN([C@@H](C)CO)C(=O)c2cccc(NC(=O)c3cnccn3)c2O[C@@H]1CN(C)Cc1ccc(C(=O)Nc2ccccc2N)cc1 ?
PD-1 reverse act: -3; NOMO-1 viab: 129*

How did Cn1c(O)c(C=Nc2cccc(CO)c2)c2ccccc21 do in these assays?
PD-1 reverse act: 1; NOMO-1 viab: 26; Shh pathway inh: 10

Results for Cc1cccc(NC(=O)CCC(=O)O)c1 ?
NOMO-1 viab: -1

What do the screens show for `COc1ccc(I)cc1C(Nc1cc(C)ccn1)c1ccc2cccnc2c1O` (configuration not stated)?
PD-1 reverse act: -14; NOMO-1 viab: 111*

How did CCOC(=O)c1c(NC(=O)Cn2nc([N+](=O)[O-])c(Cl)c2C)sc2c1CCC2 do in these assays?
PD-1 reverse act: -2; NOMO-1 viab: 64

Results for C[C@@H]1CN([C@@H](C)CO)C(=O)c2cc(NC(=O)Cc3cn(C)c4ccccc34)ccc2O[C@@H]1CN(C)C(=O)Nc1cccc2ccccc12 ?
PD-1 reverse act: -2; NOMO-1 viab: 125*; Shh pathway inh: -1

Results for C[C@H]1CN([C@@H](C)CO)C(=O)Cc2cc(NC(=O)Nc3ccc(C(F)(F)F)cc3)ccc2O[C@@H]1CN(C)Cc1ccc(C(F)(F)F)cc1 ?
PD-1 reverse act: -2; NOMO-1 viab: 126*; Shh pathway inh: -2

How did Clc1ccc(Sc2cn[nH]c2-c2ccc3c(c2)OCCO3)cc1 do in these assays?
PD-1 reverse act: -3; NOMO-1 viab: inconclusive; Shh pathway inh: 79*
